Compounds with a hit are over-represented: about 2.7% of the library has one in this group of screens.
Shn3 inh set2: reduction of Shn3 3'UTR firefly luciferase signal, primary screen, Schnurri-3 inhibitor project, cell-based, Clone20 osteoblasts, set 2; Clone20 osteoblast Shn3 3'UTR firefly luciferase, 24 h; inhibition, % at 12.5 µM; actives 0.52% (n = 360,000); AID 588674, 2011;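 active = mean inhibition of at least 75% with every replicate also reaching 75%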
Peg3 prom inh: Peg3 promoter-driven luciferase inhibitors, primary screen, cell-based, HeLa, luciferase luminescence; inhibition, % at 20 µM; AID 588405, 2011; actives 1.7% (n = 360,000); HeLa PEG-Prom luciferase reporter, overnight;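 active = inhibition of at least 50% at 20 µM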
KKLEB tox: cytotoxicity in KKLEB CF airway cells, primary screen, cytotoxicity control for CF NF-kB inhibitor project, cell-based, uHTS, fluorescence assay plates | KKLEB CF airway cells viability, ATPlite luminescence, overnight; stronger effect = lower value; cells stimulated with P. aeruginosa culture filtrate | activity change (cytotoxicity), % at 5 µM | actives 0.36% (n = 360,000);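 active = corrected activity change at or below -50% at 5 µM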
TRPM1 prom inh: inhibitors of MITF-dependent TRPM1 promoter reporter, primary screen, cell-based, SK-MEL-5, single point, luciferase; SK-MEL-5 TRPM1 promoter luciferase, 24 h; inhibition, % at 12.5 µM; actives 0.83% (n = 330,000);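 active = mean inhibition across replicates of 60% or more, whatever share of single replicates reaches that level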
CF NFkB block: inhibitors of PAF-induced NF-kB signaling, primary screen, cell-based, GFP fluorescence, uHTS; KKLEB NF-kB-GFP reporter, GFP fluorescence overnight; actives 0.86% (n = 360,000); inhibition, % at 5 µM;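 active = at least 50% inhibition at 5 µM, scaled per plate between neutral and stimulator controls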;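 also: PAF is a Pseudomonas aeruginosa culture filtrate used as stimulus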
HIF-2a block: HIF-2a reporter inhibitors, primary screen, luminescence, 786-0 RCC cells | 786-0 RCC cells HIF-2a reporter, luciferase luminescence, overnight | inhibition, % at 18.8 µM | actives 0.72% (n = 360,000);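 active = inhibition of the luminescence signal of 40% or more relative to plate controls, in a single-dose primary screen at 18.75 µM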
Large screens that a line does not name were inactive.

CCc1c(C2(O)CCCCC2)[nH]c2cc(C(F)(F)F)ccc12	Peg3 prom inh 67
C=CCn1c(SC(F)F)nc2scc(-c3ccco3)c2c1=O	Peg3 prom inh 74.0
CCN(C(=O)c1cnc(N2CCN(c3ncccn3)CC2)c2ccccc12)c1cccc(Cl)c1	none
CCc1cc(C(=O)N/N=C/c2ccc(O)cc2O)c2ccccc2n1	Shn3 inh set2 93, Peg3 prom inh 52, TRPM1 prom inh 68
CCn1c2ccccc2nc2cc3c(cc21)c(Cl)c(=O)c1ccccc13	Peg3 prom inh 62, CF NFkB block 81, HIF-2a block 54 (no result: TRPM1 prom inh)
Cc1c(C(=O)N2CCOCC2)c(S(=O)(=O)N2CCN(c3ccc(Cl)cc3)CC2)c(C)n1C	none
O=C(c1cn(Cc2ccccc2)nc1-c1cccnc1)N1CCN(Cc2ccccc2)CC1	Peg3 prom inh 98.3
CC12C=CC(=O)C=C1CCC1C3CCC(O)(C(=O)CO)C3(C)CC3OC312 (configuration not stated)	none
COc1ccc(-n2c(-c3cc(-c4ccccc4)sc3N)n[nH]c2=S)cc1	Peg3 prom inh 87
COc1cc([N+](=O)[O-])cc(/C=C2/SC(=S)N(Cc3ccccc3)C2=O)c1O	Peg3 prom inh 51
COc1ccc(C(=O)N/C(=C\c2ccc(-c3cccc([N+](=O)[O-])c3)o2)C(=O)NCCCN2CCOCC2)cc1	none (no result: TRPM1 prom inh)
CCN1/C(=C/c2ccc3cc(C)cc(C)c3[n+]2CC)Sc2cc(C)ccc21	Peg3 prom inh 98.9, KKLEB tox -52.6, TRPM1 prom inh 82.6
Cc1c(C2(O)CCCCC2)[nH]c2cc(C(F)(F)F)ccc12	none
CC(C)(CNC(=O)C1c2ccccc2-c2ccccc21)N1CCOCC1	none
CCN1CCN(Cc2ccc(NC(=O)c3ccc(C)c(NC(=O)c4nccn4C)c3)cc2C(F)(F)F)CC1	none
CC(C)=CCC[C@](C)(O[C@@H]1O[C@H](CO[C@@H]2OC[C@@H](O)[C@H](O)[C@H]2O)[C@@H](O)[C@H](O)[C@H]1O)C1CC[C@]2(C)C1[C@H](O)CC1[C@@]3(C)CC[C@H](O[C@@H]4O[C@H](CO)[C@@H](O)[C@H](O)[C@H]4O)C(C)(C)C3CC[C@]12C (some centres not stated)	none
Nn1cnnc1SCC(=O)Nc1ccc(C2CCCCC2)cc1	none
CCOC(=O)c1c(C)oc2c1C(=O)c1ccccc1C2=O	TRPM1 prom inh 97, CF NFkB block 76
C[C@@H](NC(=O)c1nc[nH]c1C(=O)N[C@@H](CCCCNC(=O)OC(C)(C)C)C(=O)OC(C)(C)C)c1ccccc1	none
COc1ccc(C(C)(C)C)cc1NC(=O)CSc1ncn[nH]1	none
Cc1cc(C)cc(OCc2nc3ncc(Br)cc3[nH]2)c1	KKLEB tox -50
C=CC[C@H](CC(=O)NCCO)C(=O)N[C@H](COC(=O)[C@H](CC=C)CC(=O)OC(C)(C)C)Cc1c[nH]c2ccccc12	none
Cn1cc(C(=O)c2ccc(Cl)cc2Cl)cc1C(=O)N/N=C(\N)COc1ccc(Cl)cc1	Peg3 prom inh 53
CCOC(=O)COc1ccccc1/C=C\[N+](=O)[O-]	Shn3 inh set2 96.7, Peg3 prom inh 110.3, TRPM1 prom inh 97.4, CF NFkB block 80.9, HIF-2a block 92.0
CC1=NOC(=O)/C1=C\c1ccc(-c2cc(Cl)ccc2Cl)o1	Shn3 inh set2 94, Peg3 prom inh 101, TRPM1 prom inh 99, CF NFkB block 66
C[C@@H]1CN([C@H](C)CO)C(=O)CCCn2nncc2CO[C@@H]1CN(C)C(=O)c1cc(-c2ccccc2)on1	none (no result: TRPM1 prom inh)
O=C(NNc1cc(N2CCOCC2)nc(N2CCOCC2)n1)C12CC3CC(CC(C3)C1)C2	none

High-throughput results deposited in PubChem by several laboratories.
